Compounds with a hit are over-represented: about 2.2% of the library has one in this group of screens.
BaF3 parental: parental Ba/F3 cell viability inhibition, counter-screen for JAK2V617F inhibitor project, murine pro-B, CellTiter-Glo luminescence; CellTiter-Glo ATP luminescence; inhibition, % at 5.6 µM; actives 1.1% (n = 220,000); AID 1486, 2009;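 active = inhibition above a per-campaign cutoff, the mean inhibition of all tested compounds plus 3 SD, cut at about 27% in these data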;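 note: 0% = DMSO wells and 100% = JAK Inhibitor I control wells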
Ba/F3 V617F tox: reduced viability of JAK2V617F-dependent Ba/F3 cells, primary screen, JAK2V617F inhibitor project, cell-based, Ba/F3 EpoR-JAK2V617F, luminescence; ATP luminescence; inhibition, % at 5.6 µM; actives 1.1% (n = 220,000); AID 1446, 2008;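 active = inhibition above the campaign mean plus 3 SD over all tested compounds, cut at about 24% in these data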;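 note: cytokine-independent growth of Ba/F3 cells driven by EpoR plus mutant JAK2; 0% = DMSO-treated cells and 100% = JAK inhibitor I control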
IEC-6 tox-1: cytotoxicity in IEC-6 intestinal epithelial cells, primary screen, cytotoxicity control for KLF5 inhibitor project, cell-based, luminescence | actives 0.78% (n = 290,000) | AID 1825, 2009 | IEC-6 cytotoxicity, luminescence viability | inhibition, % at 5 µM;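 note: 0% = plate median of test compound wells and 100% = cytotoxic reference compound wells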
KLF5 inh: KLF5 expression inhibitors, primary screen, DLD-1 cells, luminescence. DLD-1 KLF5 promoter-luciferase reporter. inhibition, % at 5 µM. actives 0.23% (n = 290,000);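 active = inhibition above a per-plate limit of that plate's mean compound inhibition plus 3 SD, cut at about 60% in these data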;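 note: 0% = DMSO wells and 100% = LY294002 at 200 µM; higher means less KLF5 promoter-driven luciferase light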
aSyn 5UTR inh: MLPCN primary screen, SNCA 5' untranslated region; alpha-synuclein 5'UTR reporter, inhibitor activity; inhibition, % (tested at 7.5 µM); actives 0.82% (n = 300,000); AID 1813, 2009; in the data active = inhibition above about 60%;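 note: H4 neuroglioblastoma cells stably carrying SNCA 5'UTR luciferase fusion; 0% = DMSO wells and 100% = positive control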
APP transl inh: inhibitors of APP translation via 5'UTR reporter, primary screen, APP 5'UTR luciferase, SH-SY5Y cells | actives 0.82% (n = 190,000) | inhibition, % at 2 µM | SH-SY5Y APP 5'UTR-luciferase reporter, luminescence;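 active = inhibition above a set limit, derived from the sample mean plus 3 SD, cut at about 45% in these data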
KLF5 inh confirm: KLF5 expression inhibitors, confirmation, DLD-1 cells, luminescence | shares compounds with KLF5 inh | DLD-1 KLF5 promoter firefly luciferase reporter | inhibition, % at 4 µM | actives 79% (n = 610) | AID 1834, 2009;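 active = inhibition above a set limit taken from the earlier primary screen, cut at about 63% in these data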;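 note: 0% = DMSO wells and 100% = LY294002 at 200 µM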
IEC-6 tox-2: cytotoxicity in rat IEC-6 cells, cytotoxicity control for KLF5 inhibitor project, cell-based, luminescence, triplicate | shares compounds with KLF5 inh | IEC-6 rat intestinal cells, viability luminescence | inhibition, % at 4 µM | actives 56% (n = 610) | AID 1905, 2009; in the data active = inhibition above about 23%;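 note: cells exposed to compounds for 48 hours before viability read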
IEC-6 tox confirm: cytotoxic compounds in IEC-6 epithelial cells, confirmation, cytotoxicity control, cell-based, luminescence. AID 1907, 2009. shares compounds with IEC-6 tox-1. IEC-6 rat intestinal epithelial viability. actives 63% (n = 1,900). inhibition, % at 5 µM;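 note: 0% = vehicle and 100% = reference cytotoxic drug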
* marks the source's active call; other numbers are inactive results; . = not tested or not shown. Cut-off read from the data, not from the text of the source, unless noted: active = inhibition above about 22%; inactive = the rest.

SMILES | BaF3 parental | Ba/F3 V617F tox | IEC-6 tox-1 | KLF5 inh | aSyn 5UTR inh | APP transl inh | KLF5 inh confirm | IEC-6 tox-2 | others
O=C(Sc1cccc2cccnc12)c1ccccc1Br | . | . | 102* | 62* | -242 | . | 17 | 100* | IEC-6 tox confirm=99*
O=c1cc(-c2cccc(F)c2)[nH]c2ccccc12 | 78* | 78* | 86* | 75* | 87* | 94* | 85* | 60* | IEC-6 tox confirm=57*
Cc1cccc(C)c1NC(=O)NCc1ccco1 | 1 | 0 | -2 | -10 | -5 | . | . | .
COc1cccc(C2=CC(c3ccccc3)n3nnnc3N2)c1 (stereo not given) | 0 | 3 | 28* | 21 | -28 | 2 | . | . | IEC-6 tox confirm=32*
Cc1ccsc1/C=N/NC(=O)c1ccc2nc[nH]c2c1 | 6 | -2 | 1 | -24 | -18 | -11 | . | .
COc1cc(OC)cc(N(C(=O)CNC(=O)c2ccco2)C(C(=O)NCC2CCCO2)c2ccccc2)c1 (stereo not given) | . | . | -5 | 65* | 18 | . | 6 | 8
O=C(NCCCc1ccncc1)C1CCC(=O)N(CCc2cccc(F)c2)C1 (stereo not given) | . | . | -7 | -5 | -6 | . | . | .
CC(=NC1CCCC1)c1c(C)[nH]n(-c2nc3ccccc3s2)c1=O | 6 | 2 | 1 | 72* | 94* | -61 | 26 | 3
Cc1ccc(S(=O)(=O)NC(=O)NCC2CCN(S(=O)(=O)c3ccccc3)CC2)cc1 | . | . | 3 | -13 | -18 | . | . | .
COc1cc([C@@H]2c3cc4c(cc3[C@H](O)[C@H]3COC(=O)[C@H]23)OCO4)cc(OC)c1OC | 93* | 97* | . | 84* | 95* | 94* | 92* | .
COC(=O)Nc1ccc(S(=O)(=O)N2CCCc3cccc(O)c32)cc1 | 12 | 4 | 16 | -7 | -12 | 1 | . | .
CCCCCCCCC[n+]1cccc2c3ccccc3ccc21 | 92* | 101* | 60* | 75* | 69* | 29 | 71* | 39* | IEC-6 tox confirm=72*
COC(=O)c1ccc(Oc2cc(C)nc(-n3nc(C)cc3C)n2)cc1 | 66* | 74* | 23* | 82* | 65* | 94* | 81* | 20 | IEC-6 tox confirm=45*
Cc1ccc(/C=C/C(=O)N2CC(C)CC(C)C2)o1 (stereo not given) | 2 | -2 | 1 | -3 | -23 | -10 | . | .
O=C1Nc2ccccc2C1=O | . | . | . | . | -24 | . | . | .
COc1cccc(N2CC(O)=C(c3nc4ccccc4c(=O)[nH]3)C2=N)c1 | 81* | 78* | 51* | 48 | -4 | 93* | . | . | IEC-6 tox confirm=64*
CCOc1ccc(CCNC(=O)c2cc(C)nc3ccccc23)cc1OCC | . | . | 8 | -5 | 11 | . | . | .
O=C(O)CCCCCCCCc1cn(Cc2ccc(C(=O)c3ccccc3)cc2)nn1 | . | . | 72* | -27 | -35 | . | . | . | IEC-6 tox confirm=24*
CC(C)c1ccc(NC(=O)N2CCCC2C(=O)Nc2ccc(-n3cnnn3)cc2)cc1 (stereo not given) | 4 | -2 | 1 | -75 | -7 | -4 | . | .
CN1/C(=C\C(=O)COC(=O)CNC(=O)c2ccccc2F)C(C)(C)c2ccccc21 | 8 | 15 | 8 | -15 | 12 | . | . | .
COc1cc(-c2noc(C)c2/C=C/c2ccc(OC(C)=O)cc2)cc(OC)c1OC | . | . | 91* | 71* | 95* | . | 83* | 63* | IEC-6 tox confirm=60*
COc1ccc(NC(=O)c2ccc([N+](=O)[O-])o2)cc1 | . | . | 44* | -20 | -320 | . | . | . | IEC-6 tox confirm=1
CC(=O)Nc1cccc(NC(=O)CSc2nc(=O)n(CCN3CCOCC3)c3c2CCC3)c1 | . | . | . | . | -3 | . | . | .
CCc1ccc(S(=O)(=O)Nc2ccc(Br)cn2)cc1 | . | . | 1 | -47 | 3 | . | . | .
C/C(=N\NC(=O)c1nnn(-c2nonc2N)c1-c1ccc2c(c1)OCO2)c1ccccc1 | . | . | -12 | -23 | -9 | . | . | .
SMILES | BaF3 parental | Ba/F3 V617F tox | IEC-6 tox-1 | KLF5 inh | aSyn 5UTR inh | APP transl inh | KLF5 inh confirm | IEC-6 tox-2 | others
Cc1noc2ncnc(Oc3ccc(Cl)cc3Cl)c12 | 3 | -1 | -1 | 16 | 5 | -6 | . | .
O=C1C2CCCN2C(c2ccccc2)N1c1ccc(F)cc1 (stereo not given) | 4 | -3 | 0 | 1 | -3 | -8 | . | .
CC(Oc1ccc(Br)cc1)C(=O)Nc1nc(-c2ccccn2)cs1 (stereo not given) | . | . | 50* | 21 | 45 | . | . | . | IEC-6 tox confirm=24*
CCC(Oc1ccccc1)C(=O)Nc1cc(C)on1 (stereo not given) | -3 | -1 | 1 | 1 | 6 | 5 | . | .
O=C(CSc1nnc(-c2ccccc2)o1)Nc1ccccc1F | 32* | 26* | 29* | 72* | 74* | -108 | -55 | -6 | IEC-6 tox confirm=-4
CCCC(=O)NC(c1ccc(C(C)C)cc1)c1ccc2cccnc2c1O (stereo not given) | . | . | 24* | 69* | 83* | . | 84* | 71* | IEC-6 tox confirm=73*
Cc1ccccc1-c1cc2c(nn1)-c1ccccc1C2=O | 88* | 91* | 102* | 102* | -13 | -17 | -80 | 13 | IEC-6 tox confirm=41*
C/C(=N\NC(=O)c1ccc(Cl)cc1)c1ccccn1 | . | . | 23* | 33 | -63 | . | . | . | IEC-6 tox confirm=99*
O=C(c1cc(-c2ccncc2)nc2c(Cl)cccc12)N1CCN(c2ccccc2F)CC1 | . | . | 67* | 66* | 99* | . | 65* | 47* | IEC-6 tox confirm=54*
Cc1ccc(NC(=S)NCCC2=CCCCC2)cc1 | 12 | 7 | 8 | -45 | -137 | -95 | . | .
CC(OC(=O)c1ccc(NS(=O)(=O)c2ccc3[nH]c(=O)[nH]c3c2)cc1)C(N)=O (stereo not given) | . | . | -2 | -21 | -16 | . | . | .
COc1ccc(CCNC(=O)CNCCc2ccc(F)cc2)cc1 | . | . | 8 | 4 | -9 | . | . | .
O=C(c1ccco1)N1CCN(C(=O)N2c3ccccc3Sc3ccccc32)CC1 | 82* | 85* | 91* | 80* | 81* | 93* | 85* | 55* | IEC-6 tox confirm=60*
Oc1[nH]c2ccc(Br)cc2c1N=NC(=S)Nc1ccc(F)cc1 | 2 | 0 | 22* | 7 | 52 | . | . | . | IEC-6 tox confirm=9

Source: PubChem (several laboratories)
